Hit rate of the full screen: of about 400,000 compounds, about 2,100 (0.53%) were called active. About 14% were inconclusive and are not listed. No rule for the calls is given here. The sample as a whole holds a higher share of actives than the screen did.
What follows are molecules tested against Ataxin-2 (Homo sapiens) (UniProt Q99700) (assay: qHTS for Inhibitors of ATXN expression.).
Format: functional

Sequence of Ataxin-2 (Homo sapiens) (Q99700 whole entry): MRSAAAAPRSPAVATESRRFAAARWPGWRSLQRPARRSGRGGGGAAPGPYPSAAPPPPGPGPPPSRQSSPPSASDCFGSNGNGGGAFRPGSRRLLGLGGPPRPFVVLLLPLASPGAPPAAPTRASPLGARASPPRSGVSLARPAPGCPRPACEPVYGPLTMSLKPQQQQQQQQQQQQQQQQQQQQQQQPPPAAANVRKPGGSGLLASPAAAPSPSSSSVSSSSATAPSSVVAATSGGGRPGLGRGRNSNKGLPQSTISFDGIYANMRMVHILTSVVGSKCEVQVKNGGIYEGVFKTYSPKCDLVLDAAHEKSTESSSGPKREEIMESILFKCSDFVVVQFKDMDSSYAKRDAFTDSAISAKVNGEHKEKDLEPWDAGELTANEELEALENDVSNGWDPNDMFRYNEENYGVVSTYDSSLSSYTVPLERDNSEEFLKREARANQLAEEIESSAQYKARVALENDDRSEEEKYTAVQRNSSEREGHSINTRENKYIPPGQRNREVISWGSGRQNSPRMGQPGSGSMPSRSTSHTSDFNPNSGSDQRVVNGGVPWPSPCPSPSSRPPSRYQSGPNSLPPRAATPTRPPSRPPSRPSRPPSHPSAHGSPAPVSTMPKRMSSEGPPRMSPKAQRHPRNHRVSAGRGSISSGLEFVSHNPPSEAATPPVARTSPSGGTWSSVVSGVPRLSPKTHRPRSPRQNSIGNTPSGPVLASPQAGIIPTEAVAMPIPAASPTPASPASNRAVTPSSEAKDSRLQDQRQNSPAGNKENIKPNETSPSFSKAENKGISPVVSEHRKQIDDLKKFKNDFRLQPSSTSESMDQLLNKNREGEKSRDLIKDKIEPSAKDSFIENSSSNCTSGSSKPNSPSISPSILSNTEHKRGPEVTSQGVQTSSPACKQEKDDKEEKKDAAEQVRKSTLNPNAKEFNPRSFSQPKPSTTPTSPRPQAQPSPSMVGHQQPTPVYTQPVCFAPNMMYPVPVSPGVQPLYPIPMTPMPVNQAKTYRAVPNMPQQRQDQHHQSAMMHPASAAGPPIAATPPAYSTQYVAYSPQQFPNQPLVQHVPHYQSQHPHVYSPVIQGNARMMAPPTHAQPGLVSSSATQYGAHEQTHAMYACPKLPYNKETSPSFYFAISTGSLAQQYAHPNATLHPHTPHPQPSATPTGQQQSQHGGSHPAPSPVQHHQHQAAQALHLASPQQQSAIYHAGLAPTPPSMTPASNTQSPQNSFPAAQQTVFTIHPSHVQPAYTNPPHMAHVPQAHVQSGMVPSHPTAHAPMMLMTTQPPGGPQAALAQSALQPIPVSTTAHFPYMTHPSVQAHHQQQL

SMILES | Potency
COc1cc(/C=C/c2ccc3cccc(OC)c3n2)c(OC(C)=O)c([N+](=O)[O-])c1 | 35.5 µM (active)
COC(=O)C1=CN(CCCN2CCCC2=O)C=C(C(=O)OC)C1c1ccccc1C(F)(F)F | inactive
CCc1ccccc1-n1c(N)c(C(=O)OC)c2nc3ccccc3nc21 | inactive
CCCCNC(=O)CN1C(=O)c2cccc(N)c2C1=O | inactive
CCOC(=O)c1c(NC(=O)Nc2ccc(C)cc2)sc2c1CCN(C)C2 | inactive
CC1(C)CC(=O)c2cnc(N3CCc4ccccc43)nc2C1 | inactive
COC(=O)C1=CN(C(C)C)C=C(C(=O)OC)C1c1cccc(OC)c1 | inactive
Cc1cccc2c(SCC(N)=O)nc(-c3ccccc3)nc12 | inactive
CCOC(=O)c1sc2ncnc(N3CCN(C)CC3)c2c1C | inactive
COc1ccc(-c2nc(CN3CCN(Cc4cccc(Cl)c4)CC3)c(C)o2)cc1 | inactive
CCN(CC)c1cc(C)c2cc(NC(=O)c3ccc(Br)o3)ccc2n1 | 35.5 µM (active)
COCCN(Cc1ccccc1)C(=O)c1cccc(S(=O)(=O)N2CCCc3ccccc32)c1 | inactive
Nc1ccc(/N=N\c2ccccc2)c(N)n1 | inactive
CCCCCC[n+]1ccccc1C=Cc1ccc(N(C)C)cc1 | 7.94 µM (active)
CCNC(=O)N1CCN(S(=O)(=O)c2ccc3c(c2)OCCCO3)CC1 | inactive
COc1ccc(NC(=O)c2ccc(S(=O)(=O)N3CC(C)CC(C)C3)cc2)cc1S(N)(=O)=O (stereo not given) | inactive
CC(C)c1ccc(S(=O)(=O)N2CCN(C(=O)C3CCCC3)CC2)cc1 | inactive
O=C(CCSc1ccc(Cl)cc1)Nc1cccnc1 | inactive
COc1ccc(C2C3=C(CCCC3=O)N(CC(=O)O)C3=C2C(=O)CCC3)cc1 | inactive
Cc1nn(CCN)c(C)c1Cl | inactive
O=C(Nc1cccc(Cl)c1)NC1CC2CCC(C1)N2Cc1ccco1 (stereo not given) | inactive
c1cc(SC2CCCCC2)cc(-c2nc3cnccn3c2NC2CCCCC2)c1 | inactive
CCOC(=O)CNc1c(-c2ccc(Cl)cc2)nc2cnccn12 | inactive
Cn1cnc([N+](=O)[O-])c1S(=O)(=O)c1cccc(Cl)c1 | 8.91 µM (active)

SMILES | Potency
Cc1cccn2c(=O)c3cc(C(=O)NC4CCCC4)c(=N)n(C4CCCC4)c3nc12 | inactive
O=[N+]([O-])c1ccc(Cl)cc1N/N=C/c1ccncc1 | inactive
CC(C)CCNC(=O)c1cc2c(=O)n3ccccc3nc2s1 | inactive
N#C/C(=C/c1ccc(F)cc1)c1nnc(NC(=O)c2ccccc2)s1 | inactive
Nc1c(N(CCC2=CCCCC2)C(=O)COc2ccc(F)cc2)c(=O)[nH]c(=O)n1Cc1ccccc1 | 39.8 µM (active)
CN(C(=O)CSc1nc2ccc(NC(=O)c3ccco3)cc2s1)c1ccccc1 | 39.8 µM (active)
Cc1cccc(N2CC(c3nc4ccccc4n3C)CC2=O)c1C (stereo not given) | inactive
Cc1ccc(-c2nc3n(n2)C(c2ccccc2C)C=C(c2ccc(Cl)cc2)N3)cc1 (stereo not given) | inactive
COc1ccc(CC(=O)Nc2nn(C)c3nc4c(C)cccc4cc23)cc1 | inactive
O=C(CCl)Nc1ccc2c(c1)OCO2 | 22.4 µM (active)
O=C(O)C(=O)/C(=C\c1ccc(Cl)cc1)c1ccc2ccccc2n1 | inactive
CC(=O)N(Cc1ccccc1)c1ncc2c(n1)c(=O)c(C#N)c1ccccn12 | inactive
COc1ccccc1OCCCC(=O)NCc1ccco1 | inactive
COc1ccc(-c2c(C)c3ccc(O)c(CN4CCCC4)c3oc2=O)cc1OC | inactive
NC(=O)CC(NC(=O)c1ccc(Br)cc1)c1ccc(NC2CCCCCCC2)c([N+](=O)[O-])c1 (stereo not given) | 31.6 µM (active)
COc1ccc(C=CC(=O)c2ccc3cc(OC)c(OC)cc3c2)cc1OC | inactive
Nc1nc(N)c2nc(-c3ccccc3)c(N)nc2n1 | inactive
Cc1ccc(Cl)cc1-n1c(=O)c2sc3ccccc3c2n(CC(=O)NC2CCCC2)c1=O | 11.2 µM (active)
CN(C)Cc1ccccc1CNC(=O)c1cccc(S(=O)(=O)Nc2ccc3c(c2)OCO3)c1 | inactive
O=C(CCC1CCCC1)NNC(=O)c1ccc(F)cc1 | inactive
Cc1c(Br)c(C(F)(F)F)nn1CC(=O)NCc1ccco1 | inactive
CCc1noc(C)c1C(=O)N1CCN(c2cccc(Cl)c2)CC1 | inactive
NC(=S)NN=Cc1nccc2c(N)cccc12 | 8.91 µM (active)
Cn1/c(=N/N=C/c2ccccn2)sc2ccccc21 | inactive

SMILES | Potency
O=C(Nc1cccc(OC(F)(F)F)c1)C1Cc2c(-c3ccc4c(c3)OCO4)ccnc2O1 (stereo not given) | 39.8 µM (active)
COc1cccc2sc3cc(NCC[C@@H]4CCCN4C)ccc3c(=O)c12 | inactive
Cc1cc(/C=C2/C(=N)N3C(=NC2=O)SN=C3S(C)(=O)=O)c(C)n1-c1ccccc1 | inactive
CN(CC(=O)Nc1cccc(Cl)c1)S(=O)(=O)c1ccc2[nH]c3c(c2c1)CCCC3 | 39.8 µM (active)
Oc1ncc(I)cc1I | inactive
Cc1ccc(CNS(=O)(=O)c2ccc3c(c2)CCN3C(=O)CCCC(=O)O)cc1 | inactive
O=C(NCc1ccccc1)C(=O)NCC1OCCN1S(=O)(=O)c1ccc2c(c1)OCCO2 (stereo not given) | inactive
CCCn1c(=N)c(S(=O)(=O)c2ccccc2)cc2c(=O)n3ccccc3nc21 | inactive
CCC1(C)Cc2ccccc2-c2ncnc(O)c21 (stereo not given) | inactive
COCCCn1c(=N)c(C(=O)NCC2CCCO2)cc2c(=O)n3cc(C)ccc3nc21 (stereo not given) | inactive
Cc1onc(C(=O)NC2CCCCC2)c1[N+](=O)[O-] | inactive
CN(c1ccccc1)S(=O)(=O)c1cc(C(=O)OCC(N)=O)ccc1Cl | inactive
CC(C)C(OC(=O)c1ccccc1)c1nccc2ccccc12 (stereo not given) | inactive
O=C(c1ccc(Cl)cc1)C(CN1CCCC1)c1ccccc1 (stereo not given) | 22.4 µM (active)
Cc1ccc(-n2c(S)nnc2Cn2c(C)nc3ccccc32)cc1 | inactive
CC(=O)N1N=C2c3ccccc3CCC2C1c1ccc(F)cc1 (stereo not given) | inactive
C[N+](C)(C)CCC(=O)N1C/C(=C/c2ccccc2)C(=O)/C(=C\c2ccccc2)C1 | 8.44 µM (active)
C/C(=N\NC(=O)c1nc2ccccn2c1C)c1cc2ccccc2o1 | inactive
Cc1ccc(OCC(=O)Nc2ccc(CN3CCOCC3)cc2)cc1C | inactive
COc1cccc(N/C=C/C(=O)c2ccc(Cl)cc2)c1 | inactive
Cc1noc(C)c1COc1ccc(C(=O)OCC(=O)Nc2ccc(S(N)(=O)=O)cc2)cc1 | inactive
CC(C)C[C@H]1CN([C@@H](CC(C)C)CN2CCC[C@H]2CN2C(=O)C(=O)NC[C@@H]2Cc2ccc(O)cc2)C(=O)C(=O)N1CC1CCCCCC1 | 35.5 µM (active)
COc1cc(/C=C(\C#N)c2nc3ccccc3[nH]2)cc(Br)c1OCc1ccccc1 | inactive
COc1ccc(-c2cc3ccc(O)cc3oc2=O)cc1 | inactive

SMILES | Potency
C1=C/C(=N\C2CCCCC2)C=C2C1=NC13CCCCC1CC1=C(CCCC1)N23 (stereo not given) | 35.5 µM (active)
O=C(NNC(=O)c1ccc(Cl)cc1Cl)c1cnccn1 | inactive
COc1ccc(NC(=O)CSc2ccc3c4c(cccc24)C(=O)c2ccccc2-3)cc1 | 22.4 µM (active)
CC(=O)c1cn(Cc2ccccc2)c(=O)n(Cc2ccc(F)cc2)c1=O | inactive
CC(C)NC(=O)Nc1ccc2c(c1)C(=O)N([C@H](C)CO)C[C@H](C)[C@@H](CN(C)Cc1ccc(C(F)(F)F)cc1)OCCCC[C@H](C)O2 | 20 µM (active)
Cc1ccc(CCC(=O)Nc2ccccc2C(=O)O)o1 | inactive
COc1ccc(-c2nc3ccc(C)cn3c2Cc2cccc(F)c2)cc1OC | 39.8 µM (active)
Cc1cc(NC(=O)CSc2nc3c(C)cccc3cc2C#N)no1 | inactive
NC(=S)NN=Cc1nccc2c(C(F)(F)C(F)(F)C(F)(F)F)cccc12 | 1 µM (active)
Cc1cccn2c(=O)c3cc(C(=O)NCC4CCCO4)c(=N)n(CC4CCCO4)c3nc12 (stereo not given) | inactive
CCCN(CCC)S(=O)(=O)c1ccc(C(=O)Nc2sc3c(c2C(=O)OC)CCN(CC)C3)cc1 | inactive
CNc1ccc(Br)cc(C(=O)/C=C/c2cc(OC)ccc2OC)c1=O | 39.8 µM (active)
Cc1ccc(-c2nc(N/N=C/c3cccc([N+](=O)[O-])c3)c3ccccc3n2)cc1 | 39.8 µM (active)
CCc1ccccc1N1CC(c2nnc(NC(=O)c3ccco3)s2)CC1=O (stereo not given) | inactive
CC(=O)c1cccc(Nc2nc(-c3ccccc3)nc3ccccc23)c1 | inactive
Cc1ccc2c(c1)[nH]c1c(N3CCN(Cc4ccccc4)CC3)ncnc12 | 11.2 µM (active)
O=C(NCc1ccco1)C1CCC(N2C(=O)C3C4CCC(C4)C3C2=O)CC1 (stereo not given) | inactive
COc1cccc(NC(=O)c2sc3nc(C)c(C(=O)Nc4ccc(C)cc4C)c(-c4ccc(Br)cc4)c3c2N)c1 | inactive
Cc1cnc(NC(=O)c2cc(-c3ccccc3)nn2-c2ccccc2)s1 | inactive
CSc1nc(N2CCOCC2)nc2ccc(C)cc12 | inactive
Cc1cc(NC(=O)/C(C#N)=C/c2ccc(-c3ccc(SC(F)F)cc3)o2)n(-c2ccccc2)n1 | inactive
O=C1NC[C@H](CCCCN2C[C@H](Cc3ccccc3)N(CCc3ccccc3)C(=O)C2=O)N(CCC2CCCCC2)C1=O | 20 µM (active)
Cc1sc2nc(-c3ccccn3)nc(O)c2c1-c1ccccc1 | inactive
